Data from PubChem BioAssay (Tox21).
“And” between values parts separate entries of the source, which are not always exact repeats. Equal entries are not always repeated. Records with an inconclusive call do not appear. More than one record can exist for a structure, and the calls need not agree. The source made the active and inactive calls. Unless noted, calls follow the shape of the dose curve; as a rule, active = well fitted curve in the direction sought with a large enough effect in the repeat runs; inconclusive = weak or mixed curves; inactive = no such curve, though single readings can be large; an effect the other way counts as inactive or inconclusive.

Assays:
[1] = qHTS assay for small molecules that induce genotoxicity in human embryonic kidney cells expressing luciferase-tagged ATAD5 (AID 651632); also: nearly all actives have a fitted effect of over 15% in size; also: potency is read from the fitted curve at half-maximal effect
Summary of the method: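 Test compounds were delivered by pin tool onto HEK293T reporter cells (2,000/well) expressing ATAD5 fused to luciferase. After 16 hr at 37C, 5% CO2, Amplite was added for 30 min at room temperature and luminescence was measured.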

[2] = qHTS assay for small molecules that induce genotoxicity in human embryonic kidney cells expressing luciferase-tagged ATAD5 - cell viability (AID 651634; calls by dose curve; also: nearly all actives have a fitted effect of over 25% in size; also: potency is read from the fitted curve at half-maximal effect)
Summary of the method: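 Quantitative high-throughput format. HEK293T cells expressing ATAD5 fused to luciferase were plated at 2,000 cells/well and treated 15.5 hr with compound versus DMSO. Viability was determined by fluorescent live-cell protease substrate, 30 min at 37C.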

[3] = qHTS assay to test for compound auto fluorescence at 590 nm (red) in HepG2 cells (AID 720674)
Summary of the method: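 HepG2 cells, 2,000 per well in MEM with 10% FBS, attached overnight at 37 C, then got 23 nL compound or DMSO. After 1 hr at 37 C, 5% CO2, red fluorescence was read at 540/590 nm against Rose Bengal sodium as reference.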

[4] = qHTS assay to test for compound auto fluorescence at 535 nm (green) in HepG2 cells (AID 720675)
[5] = qHTS assay to test for compound auto fluorescence at 590 nm (red) in HEK293 cells (AID 720679)
Summary of the method: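 Red channel, Ex/Em 540/590nm; signal expressed as equivalency to Rose Bengal sodium. HEK293, 2,000 cells/well, 10% dialyzed FBS; 23 nL compound pinned after 4-5 hr attachment; overnight 37C/5% CO2 before reading.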

[6] = qHTS assay to test for compound auto fluorescence at 460 nm (blue) in HEK293 cell free culture (AID 720681)
Summary of the method: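 Compounds were added to cell-free DMEM with 10% FBS and fluorescence read directly. The blue channel used 405 nm excitation and 460 nm emission, with triamterene as the reference fluorophore.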

[7] = qHTS assay to test for compound auto fluorescence at 535 nm (green) in HEK293 cell free culture (AID 720682)
Summary of the method: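 Using fluorescein as calibrant, autofluorescence was quantified at 485/535 nm in cell-free DMEM containing 10% FBS after pintool addition of compound or vehicle.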

[8] = qHTS assay to test for compound auto fluorescence at 590 nm (red) in HepG2 cell free culture (AID 720684)
Summary of the method: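 Rose Bengal sodium served as the reference for red signal. Test compounds were dispensed into serum-containing MEM (10% FBS) without cells, and plates were read at 540/590 nm.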

[9] = qHTS assay to test for compound auto fluorescence at 460 nm (blue) in HepG2 cell free culture (AID 720685)
Summary of the method: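 Cell-free plates of MEM plus 10% FBS received 23 nL compound or DMSO vehicle; blue-channel (405/460 nm) intensity scored against triamterene as reference fluorophore.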

[10] = qHTS assay to test for compound auto fluorescence at 535 nm (green) in HepG2 cell free culture (AID 720686)
[11] = qHTS assay to test for compound auto fluorescence at 460 nm (blue) in HepG2 cells (AID 720687)
Summary of the method: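 HepG2 cells in MEM with 10% FBS, attached overnight at 37 C, were exposed to compound or DMSO for 1 hr at 37 C, 5% CO2. Blue fluorescence was read at 405/460 nm, with triamterene as reference fluorophore.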

[12] = qHTS assay to identify small molecule antagonists of the estrogen receptor alpha (ER-alpha) signaling pathway - cell viability counter screen (AID 743074; calls by dose curve;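 also: HEK293 cells carrying ER-alpha-UAS-bla reporter stimulated with 17beta-estradiol; nearly all actives have a fitted effect of over 45% in size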; also: potency is read from the fitted curve at half-maximal effect)
[13] = qHTS assay to identify small molecule antagonists of the estrogen receptor alpha (ER-alpha) signaling pathway using the BG1 cell line - cell viability counter screen (AID 743081);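 also: compound given together with 17beta-estradiol as the ER stimulus; series mostly up to about 70 µM; nearly all actives have a fitted effect of over 45% in size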
Aromatase (Homo sapiens) = Aromatase (Homo sapiens) (UniProt P11511); assay: qHTS assay to identify aromatase inhibitors (AID 743083); also: nearly all actives have a fitted effect of over 55% in size; also: potency is read from the fitted curve at half-maximal effect
Chain of Aromatase (Homo sapiens) (P11511 whole entry, looked up): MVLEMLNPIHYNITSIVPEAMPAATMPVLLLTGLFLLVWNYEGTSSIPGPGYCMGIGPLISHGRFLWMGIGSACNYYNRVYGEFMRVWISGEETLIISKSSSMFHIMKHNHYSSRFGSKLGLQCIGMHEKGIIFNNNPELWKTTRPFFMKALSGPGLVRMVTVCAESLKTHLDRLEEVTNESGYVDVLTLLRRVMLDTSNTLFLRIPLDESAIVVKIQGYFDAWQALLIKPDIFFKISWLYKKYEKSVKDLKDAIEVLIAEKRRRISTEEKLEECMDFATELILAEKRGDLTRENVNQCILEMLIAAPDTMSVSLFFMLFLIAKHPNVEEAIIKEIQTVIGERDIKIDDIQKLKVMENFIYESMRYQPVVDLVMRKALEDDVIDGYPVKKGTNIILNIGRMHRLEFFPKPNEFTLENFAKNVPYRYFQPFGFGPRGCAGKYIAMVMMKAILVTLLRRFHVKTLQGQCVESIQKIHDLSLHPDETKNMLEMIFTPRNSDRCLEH

[14] = qHTS assay to identify aromatase inhibitors - cell viability counter screen (AID 743084);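 also: cells stimulated with testosterone during compound exposure; nearly all actives have a fitted effect of over 55% in size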; also: potency is read from the fitted curve at half-maximal effect
[15] = target: Aryl hydrocarbon receptor (Homo sapiens) (UniProt P35869); assay: qHTS assay to identify small molecule that activate the aryl hydrocarbon receptor (AhR) signaling pathway (AID 743085); also: nearly all actives have a fitted effect of over 15% in size; also: potency is read from the fitted curve at half-maximal effect;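 as to activation: HG2L7.5c1 human HepG2 liver cells with stably integrated DRE-driven firefly reporter; series mostly up to about 70 µM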
Chain of Aryl hydrocarbon receptor (Homo sapiens) (P35869 whole entry, looked up): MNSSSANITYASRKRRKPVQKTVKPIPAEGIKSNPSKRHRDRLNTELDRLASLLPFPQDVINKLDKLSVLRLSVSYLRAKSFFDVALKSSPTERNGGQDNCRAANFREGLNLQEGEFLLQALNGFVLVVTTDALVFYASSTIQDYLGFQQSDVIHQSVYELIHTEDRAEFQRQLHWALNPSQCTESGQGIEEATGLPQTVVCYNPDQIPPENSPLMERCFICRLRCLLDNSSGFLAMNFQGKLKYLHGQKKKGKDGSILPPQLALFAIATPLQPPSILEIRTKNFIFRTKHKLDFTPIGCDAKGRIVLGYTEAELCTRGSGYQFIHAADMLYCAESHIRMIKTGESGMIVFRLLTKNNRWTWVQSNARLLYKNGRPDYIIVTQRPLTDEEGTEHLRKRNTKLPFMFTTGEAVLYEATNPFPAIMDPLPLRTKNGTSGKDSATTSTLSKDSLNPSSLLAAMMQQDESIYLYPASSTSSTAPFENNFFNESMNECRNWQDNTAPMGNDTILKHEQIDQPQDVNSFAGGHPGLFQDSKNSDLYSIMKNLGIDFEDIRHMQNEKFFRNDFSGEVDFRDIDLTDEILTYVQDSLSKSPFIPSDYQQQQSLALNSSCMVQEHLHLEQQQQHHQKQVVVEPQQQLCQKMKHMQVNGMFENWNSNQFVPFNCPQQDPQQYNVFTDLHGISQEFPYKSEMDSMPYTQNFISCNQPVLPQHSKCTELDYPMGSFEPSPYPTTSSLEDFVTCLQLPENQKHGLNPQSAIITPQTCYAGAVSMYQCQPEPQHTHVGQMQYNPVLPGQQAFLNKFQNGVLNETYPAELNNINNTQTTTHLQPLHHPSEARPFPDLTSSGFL
Summary of the method: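 Measured in HG2L7.5c1 cells: CellTiter-Fluor signal (30 min incubation, 37C) for viability, then luciferase luminescence (30 min, room temperature). Compound contact time was 24 h at 37C, following a 5 h pre-incubation.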

[16] = qHTS assay to identify small molecule that activate the aryl hydrocarbon receptor (AhR) signaling pathway - cell viability counter screen (AID 743086); also: nearly all actives have a fitted effect of over 45% in size; also: potency is read from the fitted curve at half-maximal effect
Summary of the method: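 HepG2-AhR-luc (HG2L7.5c1) cells, 4000/well, treated 24 h at 37 C with compound; viability measured as CellTiter-Fluor fluorescence after 30 min in the same wells as the luciferase read.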

[17] = qHTS assay to identify small molecule phospholipidosis (PLD) inducers (AID 1259344; active = well fitted curve in the direction sought with a large enough effect; an effect the other way counts as inactive or inconclusive)
Summary of the method: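 Read-out is LipidTOX Red fluorescence (ex 595/em 615) imaged in HepG2 cells after 24 h compound exposure at 37 C, with Hoechst nuclear counterstain (ex 352/em 461) allowing per-cell normalisation.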

[18] = target: Nuclear receptor subfamily 1 group I member 2 (Rattus norvegicus) (UniProt Q9R1A7); assay: Rat pregnane X receptor (rPXR) activation by small molecules, qHTS assay (AID 1346983); settings: rPXR luciferase reporter cells, One-Glo luminescence, 24 h; max activation: stronger effect = higher value; also: nearly all actives have a fitted effect of over 20% in size
Chain of Nuclear receptor subfamily 1 group I member 2 (Rattus norvegicus) (Q9R1A7 whole entry, looked up): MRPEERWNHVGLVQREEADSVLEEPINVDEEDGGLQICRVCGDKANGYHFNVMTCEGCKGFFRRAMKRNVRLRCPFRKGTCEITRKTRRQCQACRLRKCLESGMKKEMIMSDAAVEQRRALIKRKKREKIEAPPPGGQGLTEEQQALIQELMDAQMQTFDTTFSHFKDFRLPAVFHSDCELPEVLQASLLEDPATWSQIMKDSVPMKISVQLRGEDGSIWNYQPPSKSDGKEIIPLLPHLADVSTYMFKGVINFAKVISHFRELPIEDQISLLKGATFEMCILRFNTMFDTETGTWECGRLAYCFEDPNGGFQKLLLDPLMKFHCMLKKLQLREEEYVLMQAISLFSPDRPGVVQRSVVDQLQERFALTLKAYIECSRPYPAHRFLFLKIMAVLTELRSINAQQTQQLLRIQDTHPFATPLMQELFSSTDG
Summary of the method: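 Cell-based rPXR activation assay: rPXR cells, 2,000 per well, rested 5hr at 37 C, then exposed to compounds in DMSO for 24 hr at 37 C. Luciferase activity read by One-Glo luminescence after 30 min at room temperature.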

[19] = target: Nuclear receptor subfamily 1 group I member 2 (Homo sapiens) (UniProt O75469); assay: CYP3A4 induction through human pregnane X receptor (PXR) by small molecules, qHTS assay (AID 1346984); also: nearly all actives have a fitted effect of over 40% in size; also: potency is read from the fitted curve at half-maximal effect
Summary of the method: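 Human PXR activation is tracked via CYP3A4 promoter-luciferase in DPX-2 (HepG2) cells. Compounds treat cells for 24hr at 37C, and luminescence is read after One-Glo.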
% is scaled to controls: 0 for no effect and ±100 for the full control effect.

CN1[C@H]2CC[C@@H]1[C@@H](C(=O)O)[C@@H](OC(=O)c1ccccc1)C2
inactive: Potency [1] | Potency [2] | outcome [3] | Potency [4] | outcome [5] | Potency [6] | Potency [7] | outcome [8] | Potency [9] | Potency [10] | Potency [11] | Potency [12] | Potency [13] | Potency (Aromatase (Homo sapiens)) | Potency [14] | Potency [15] | Potency [16] | Potency [17] | max activation [18] -2.75% | Potency [19]

Oc1cc[c]([Hg][Cl])cc1
21.3 µM (active) and inactive: Potency [12]
inactive: outcome [3] | Potency [4] | outcome [5] | Potency [6] | Potency [7] | outcome [8] | Potency [9] | Potency [10] | Potency [11] | Potency [13] | Potency [15] | Potency [17] | max activation [18] -21.4% | Potency [19]
active: Potency [1] 4.22 µM and 8.41 µM | Potency [2] 11.9 µM and 13.3 µM | Potency (Aromatase (Homo sapiens)) 6.68 µM and 13.3 µM | Potency [14] 6.68 µM and 11.9 µM | Potency [16] 13.3 µM

O=C1CCO1
inactive: Potency [1] | Potency [2] | outcome [3] | Potency [4] | outcome [5] | Potency [6] | Potency [7] | outcome [8] | Potency [9] | Potency [10] | Potency [11] | Potency [13] | Potency (Aromatase (Homo sapiens)) | Potency [14] | Potency [15] | Potency [16] | Potency [17] | max activation [18] -0.633% | Potency [19]

CCCC(C)(COC(N)=O)COC(=O)NC1CC1 (stereo not drawn)
inactive: Potency [1] | Potency [2] | outcome [3] | Potency [4] | outcome [5] | Potency [6] | Potency [7] | outcome [8] | Potency [9] | Potency [10] | Potency [11] | Potency [12] | Potency [13] | Potency (Aromatase (Homo sapiens)) | Potency [14] | Potency [15] | Potency [16] | Potency [17] | max activation [18] -2.91% | Potency [19]

C[N+]1([O-])[C@@H]2CC[C@H]1CC(OC(=O)C(CO)c1ccccc1)C2 (stereo partly drawn)
inactive: Potency [1] | Potency [2] | outcome [3] | Potency [4] | outcome [5] | Potency [6] | Potency [7] | outcome [8] | Potency [9] | Potency [10] | Potency [11] | Potency [12] | Potency [13] | Potency (Aromatase (Homo sapiens)) | Potency [14] | Potency [15] | Potency [16] | Potency [17] | max activation [18] -0.187% and -0.592% | Potency [19]

CNC(C)C(O)c1ccc(O)cc1 (stereo not drawn)
inactive: Potency [1] | Potency [2] | outcome [3] | Potency [4] | outcome [5] | Potency [6] | Potency [7] | outcome [8] | Potency [9] | Potency [10] | Potency [11] | Potency [12] | Potency [13] | Potency (Aromatase (Homo sapiens)) | Potency [14] | Potency [15] | Potency [16] | Potency [17] | max activation [18] -2.76% and -1.51% | Potency [19]

CNC(=O)Oc1ccccc1C(=O)Nc1ccccc1
inactive: Potency [1] | Potency [2] | outcome [3] | Potency [4] | outcome [5] | Potency [6] | Potency [7] | outcome [8] | Potency [9] | Potency [10] | Potency [11] | Potency [12] | Potency [13] | Potency (Aromatase (Homo sapiens)) | Potency [14] | Potency [16] | Potency [17] | max activation [18] -3.26%
active: Potency [15] 23.7 µM | Potency [19] 14.1 µM

Cc1cccc(C(C)c2cnc[nH]2)c1C (stereo not drawn)
active: Potency (Aromatase (Homo sapiens)) 29.8 µM | Potency [15] 11.9 µM
inactive: Potency [2] | outcome [3] | Potency [4] | outcome [5] | Potency [6] | Potency [7] | outcome [8] | Potency [9] | Potency [10] | Potency [11] | Potency [12] | Potency [13] | Potency [14] | Potency [16] | Potency [17] | max activation [18] -0.62% | Potency [19]

CCCCC[C@@H](O)C1C(=O)OC(C)[C@H](O)/C=C/C=C/C=C/C=C/C=C(\C)C(O)C(O)C(O)C[C@H](O)C[C@H](O)C[C@H](O)C[C@H](O)C[C@@H]1O (stereo partly drawn)
inactive: Potency [1] | Potency [2] | outcome [3] | Potency [4] | outcome [5] | Potency [6] | Potency [7] | outcome [8] | Potency [9] | Potency [10] | Potency [11] | Potency [12] | Potency [13] | Potency (Aromatase (Homo sapiens)) | Potency [14] | Potency [15] | Potency [16] | Potency [17] | max activation [18] 0.909% | Potency [19]
